Results as given in the supplement of paper PMC3334620.
Whole data set: some 33,000 sequences, median “E-score (-0.5 to 0.5)” near -0.016, cut for the highest 2% near 0.31. The sample holds the highest values, similar sequences and a random draw of the others, so the mix is not that of the screen.

What follows are sequences tested against Cst6 (UniProt P40535) (assay: PBM E-score (8-mer binding enrichment) (E-score (-0.5 to 0.5)); higher = stronger / more preferred TF binding). Conditions: protein concentration: 200 nM; construct: GST-DNA-binding domain.
UniProt P40535, sequence (P40535 whole entry, the tested form may be a part): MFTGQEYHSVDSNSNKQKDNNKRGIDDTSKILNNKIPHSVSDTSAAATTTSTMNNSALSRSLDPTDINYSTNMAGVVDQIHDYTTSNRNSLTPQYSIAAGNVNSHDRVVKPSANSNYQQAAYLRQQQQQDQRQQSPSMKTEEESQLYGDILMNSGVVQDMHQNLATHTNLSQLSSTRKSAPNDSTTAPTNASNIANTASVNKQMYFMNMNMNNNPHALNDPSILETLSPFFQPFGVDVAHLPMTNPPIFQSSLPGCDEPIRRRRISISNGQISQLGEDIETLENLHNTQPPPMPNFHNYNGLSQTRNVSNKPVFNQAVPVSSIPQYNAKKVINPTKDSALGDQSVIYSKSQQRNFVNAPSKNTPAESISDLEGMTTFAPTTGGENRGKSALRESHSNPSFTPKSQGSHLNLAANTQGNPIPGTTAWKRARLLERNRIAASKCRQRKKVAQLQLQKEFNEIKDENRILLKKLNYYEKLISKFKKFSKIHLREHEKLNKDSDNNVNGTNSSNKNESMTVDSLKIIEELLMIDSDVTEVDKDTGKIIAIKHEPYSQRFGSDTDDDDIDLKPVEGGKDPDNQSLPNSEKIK
Summary of the method: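 Yeast transcription factors, full-length or as DNA-binding domains, were expressed with a GST tag using PURExpress in vitro transcription/translation. At about 100-200 nM they were applied to universal all-10-mer Agilent arrays, double-stranded by primer extension on fresh or once-stripped slides. Fluorescent anti-GST detected bound protein, and masliner normalised the scans. E-scores for ungapped eight-base words, pooled with reverse complements, came from the Universal PBM Analysis Suite.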
GCGCGTCA was tested, and the “PBM E-score” value was 0.381. AGTAATTC was tested, and the “PBM E-score” value was 0.189. For AATACGTC, the “PBM E-score” value was 0.323. AGGTAATG was tested, and the “PBM E-score” value was 0.101. With GTAATTAA the “PBM E-score” value was 0.188. In the case of TAGGCAGA, the “PBM E-score” value is reported as 0.0434. With CTGACGGC the “PBM E-score” value was 0.111. With ATGTGACA the “PBM E-score” value was 0.151. With TGTCGTAA the “PBM E-score” value was 0.303. For CCGGGCGC, the “PBM E-score” value was -0.213. In the case of CTCGCATC, the “PBM E-score” value is reported as 0.00499. AAACGTTG was tested, and the “PBM E-score” value was -0.106. For ACACTCCC, the “PBM E-score” value was -0.177. For AGAAAAGG, the “PBM E-score” value was 0.0591. With AACTGCCT the “PBM E-score” value was 0.129. AACCTAAT was tested, and the “PBM E-score” value was -0.0438. CCTCACCC was tested, and the “PBM E-score” value was 0.0853. For CAACGTTA, the “PBM E-score” value was 0.119. In the case of ACGCGTCC, the “PBM E-score” value is reported as -0.129. In the case of TCGTCACA, the “PBM E-score” value is reported as 0.368. For CCTAGTAA, the “PBM E-score” value was -0.194. ATTACGCC was tested, and the “PBM E-score” value was 0.254. In the case of CTCATCCA, the “PBM E-score” value is reported as 0.0578. With ATAACGTG the “PBM E-score” value was 0.213. In the case of CCTTATGA, the “PBM E-score” value is reported as 0.159. AATAAGAT was tested, and the “PBM E-score” value was 0.232. For AGGTTGAC, the “PBM E-score” value was 0.0459. With AATACGGC the “PBM E-score” value was 0.324. In the case of AAGTCACA, the “PBM E-score” value is reported as 0.119. With AACCTTAG the “PBM E-score” value was -0.158. For ACAGGCCA, the “PBM E-score” value was -0.202. AAGTTCAC was tested, and the “PBM E-score” value was -0.0134. With GGCCTGAA the “PBM E-score” value was -0.122. In the case of ACAAAAAA, the “PBM E-score” value is reported as 0.311. CTTATGCC was tested, and the “PBM E-score” value was 0.0646. For CTCATCGA, the “PBM E-score” value was -0.0055. For GTCTCCCA, the “PBM E-score” value was -0.244. With AGAACAAG the “PBM E-score” value was 0.113. In the case of AATGATAT, the “PBM E-score” value is reported as 0.322. GGTGACGA was tested, and the “PBM E-score” value was 0.463. In the case of AGACGTCA, the “PBM E-score” value is reported as 0.484. CGAACCCG was tested, and the “PBM E-score” value was -0.251. With GGCCGCTA the “PBM E-score” value was -0.232. AGTATATA was tested, and the “PBM E-score” value was 0.348. For AGCTGACC, the “PBM E-score” value was -0.126. For AGGGGATG, the “PBM E-score” value was -0.161. For TCTCGGCA, the “PBM E-score” value was -0.0951. With GCGTTATA the “PBM E-score” value was 0.0248. CATTGTCC was tested, and the “PBM E-score” value was -0.0804. With ATGATAAC the “PBM E-score” value was 0.263. With AGTAATGA the “PBM E-score” value was 0.247. With AATGATGG the “PBM E-score” value was 0.186. CCGTAAAG was tested, and the “PBM E-score” value was 0.00566. With TCAGCTGA the “PBM E-score” value was 0.152. In the case of CATGCATG, the “PBM E-score” value is reported as 0.0335. With CAGCGTCA the “PBM E-score” value was 0.279. In the case of AAAATGAA, the “PBM E-score” value is reported as 0.155. For AGCTGACT, the “PBM E-score” value was -0.0426. AAATTATC was tested, and the “PBM E-score” value was 0.308. In the case of ACGACCGT, the “PBM E-score” value is reported as -0.238. For CCGTCAAC, the “PBM E-score” value was 0.0147. In the case of ATGATGTC, the “PBM E-score” value is reported as 0.478. ATAGATGC was tested, and the “PBM E-score” value was -0.0272. ATCATCAT was tested, and the “PBM E-score” value was 0.355. With AATTCAAA the “PBM E-score” value was 0.23. CGGTCATC was tested, and the “PBM E-score” value was 0.085. With GGCGTACC the “PBM E-score” value was -0.19. For AATTACGC, the “PBM E-score” value was 0.331. With GCGCCGTA the “PBM E-score” value was 0.384. For GCACCAAA, the “PBM E-score” value was 0.0915. In the case of CTCATGAA, the “PBM E-score” value is reported as 0.158. For AGAACCGA, the “PBM E-score” value was -0.127. With ATCAAGTC the “PBM E-score” value was 0.0221. In the case of ATACGCAA, the “PBM E-score” value is reported as 0.283. In the case of AACTCGAG, the “PBM E-score” value is reported as -0.0652. With GGCCCTGA the “PBM E-score” value was -0.208. AGCTGAGA was tested, and the “PBM E-score” value was -0.101. In the case of AATATATA, the “PBM E-score” value is reported as 0.239. TGATGCAA was tested, and the “PBM E-score” value was 0.418. In the case of AGGTGACG, the “PBM E-score” value is reported as 0.452. With CCCAGGGA the “PBM E-score” value was -0.37. GTAATGAA was tested, and the “PBM E-score” value was 0.268. In the case of CCCTTCCG, the “PBM E-score” value is reported as -0.274. With ATCATCAC the “PBM E-score” value was 0.341. For CGTGACTC, the “PBM E-score” value was -0.1. For ACCTGCGA, the “PBM E-score” value was -0.26. AGCTTCGC was tested, and the “PBM E-score” value was -0.134. GGTCACAA was tested, and the “PBM E-score” value was -0.0375. For ATGGCCCA, the “PBM E-score” value was -0.0308. In the case of GGGTACCC, the “PBM E-score” value is reported as -0.239. In the case of AGTCATCC, the “PBM E-score” value is reported as -0.0119. CATGTCAC was tested, and the “PBM E-score” value was 0.36. In the case of TCGCGTCA, the “PBM E-score” value is reported as 0.369. For TAACGAAA, the “PBM E-score” value was 0.27. With ACTCACGA the “PBM E-score” value was -0.053. In the case of TCATATAA, the “PBM E-score” value is reported as 0.305. In the case of ATGACAGA, the “PBM E-score” value is reported as 0.243. In the case of GCGTCACA, the “PBM E-score” value is reported as 0.417. For AGACGTAC, the “PBM E-score” value was -0.0375. In the case of ATAATAAA, the “PBM E-score” value is reported as 0.325. For CCACACTA, the “PBM E-score” value was 0.149. For GAGATCGA, the “PBM E-score” value was 0.0615. With AATTACGT the “PBM E-score” value was 0.462. In the case of GTATTGAC, the “PBM E-score” value is reported as 0.148. GCCGGAGC was tested, and the “PBM E-score” value was -0.249. CATGTCAA was tested, and the “PBM E-score” value was 0.161. With AAGACATA the “PBM E-score” value was 0.0804. With CACCGTCG the “PBM E-score” value was -0.174. In the case of CGTCATGC, the “PBM E-score” value is reported as 0.472. With CACGTCTG the “PBM E-score” value was 0.0582. For TATGATGA, the “PBM E-score” value was 0.337. With TAGGCTGA the “PBM E-score” value was -0.0803. With ATTACGGA the “PBM E-score” value was 0.154. With AATGATGT the “PBM E-score” value was 0.41. For AAACGTAA, the “PBM E-score” value was 0.365. With ATGACGAA the “PBM E-score” value was 0.472. For GAGTTTGC, the “PBM E-score” value was -0.0936. With ACACACAG the “PBM E-score” value was 0.107. For CACGAAAA, the “PBM E-score” value was 0.247. With CGTGATGA the “PBM E-score” value was 0.297. ATGCCTCA was tested, and the “PBM E-score” value was 0.11. In the case of CAGGGAGA, the “PBM E-score” value is reported as -0.227. For ACGGCAAG, the “PBM E-score” value was 0.0822. For TAAAGTCA, the “PBM E-score” value was 0.0375. CTAAAGAG was tested, and the “PBM E-score” value was -0.0139. With ACGTTATA the “PBM E-score” value was 0.31. For GAGGGCTA, the “PBM E-score” value was -0.27. AGTAGGTA was tested, and the “PBM E-score” value was -0.0379. ATATTTTA was tested, and the “PBM E-score” value was 0.233. With ACTCTGGA the “PBM E-score” value was 0.109. With GTTGATGA the “PBM E-score” value was 0.309. With CTGACGGA the “PBM E-score” value was 0.165. In the case of TCGTTACA, the “PBM E-score” value is reported as 0.0818. For ATAATAAC, the “PBM E-score” value was 0.205. In the case of ATCCGCAA, the “PBM E-score” value is reported as -0.0389. In the case of ATTGGCAG, the “PBM E-score” value is reported as -0.165. In the case of CTCTATAC, the “PBM E-score” value is reported as -0.125. With CTTACATA the “PBM E-score” value was 0.25. With ACTCTTGA the “PBM E-score” value was -0.103. AAAACGCG was tested, and the “PBM E-score” value was 0.205. For ACCCACGT, the “PBM E-score” value was 0.0287. In the case of GACTTGAA, the “PBM E-score” value is reported as -0.171. AACAGGCA was tested, and the “PBM E-score” value was -0.0324. ATGCATCG was tested, and the “PBM E-score” value was -0.00649. CCGCCGTA was tested, and the “PBM E-score” value was 0.0871. GCCGATAC was tested, and the “PBM E-score” value was -0.136. In the case of TCCGACGA, the “PBM E-score” value is reported as -0.0151. For TCTTGCCA, the “PBM E-score” value was -0.0736. In the case of ACTATTAC, the “PBM E-score” value is reported as 0.201. For AGAGCGGA, the “PBM E-score” value was -0.0178. In the case of ACGAAACT, the “PBM E-score” value is reported as 0.0946. For ATAAATAA, the “PBM E-score” value was 0.335. In the case of GATGACCC, the “PBM E-score” value is reported as -0.0821. CGAGACTA was tested, and the “PBM E-score” value was 0.0119. GATATTAC was tested, and the “PBM E-score” value was 0.352. With ATGTTGAA the “PBM E-score” value was 0.104. For CGCGGCGA, the “PBM E-score” value was 0.27. In the case of GGACGAAC, the “PBM E-score” value is reported as -0.0196. With TCAAGCGA the “PBM E-score” value was -0.00748. With ATGTCAAA the “PBM E-score” value was 0.237. For CATTTCAA, the “PBM E-score” value was 0.222. GACGTGAA was tested, and the “PBM E-score” value was 0.142. In the case of CGACATCG, the “PBM E-score” value is reported as -0.122. With GCAATTTA the “PBM E-score” value was 0.151. For ATACGGCG, the “PBM E-score” value was 0.36. For ATGAAATC, the “PBM E-score” value was 0.314. With ATACGTTC the “PBM E-score” value was 0.0426. For CCGATAGA, the “PBM E-score” value was -0.124. ATTGATAC was tested, and the “PBM E-score” value was 0.154. GTGTCAAC was tested, and the “PBM E-score” value was 0.0573. In the case of ACGCCGCT, the “PBM E-score” value is reported as 0.233. GCTTGATA was tested, and the “PBM E-score” value was 0.162. In the case of CATTTAGA, the “PBM E-score” value is reported as 0.136. CATAGTTC was tested, and the “PBM E-score” value was 0.0666. In the case of AGGCGAAT, the “PBM E-score” value is reported as 0.0491. In the case of GTCATACA, the “PBM E-score” value is reported as 0.317.
